Compounds with a hit are over-represented: about 3.3% of the library has one in this group of screens.
Mcl1-Noxa inh – Mcl-1/Noxa interaction inhibition. 220,000 compounds, 1.5% hits. Q07820. TR-FRET Mcl-1/Noxa peptide binding, 2 h. inhibition, % at 21.7 µM;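 active = compounds that cut the protein-peptide binding signal by more than 50% relative to plate controls in a single-dose test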;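 note: His-tagged Mcl-1 with rhodamine Noxa BH3 peptide and terbium anti-His antibody; 0% = Mcl-1 plus Noxa peptide wells and 100% = peptide-only wells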
NCF1 inh – blocks human p47phox regulatory protein of NADPH oxidases; p47phox/p22phox peptide binding, fluorescence polarization, 2 h; 220,000 compounds, 0.53% hits; inhibition, % at 24.7 µM; P14598;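 note: 0% = p47phox with labelled peptide and 100% = labelled peptide alone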
Target sequence (P14598 whole entry, looked up): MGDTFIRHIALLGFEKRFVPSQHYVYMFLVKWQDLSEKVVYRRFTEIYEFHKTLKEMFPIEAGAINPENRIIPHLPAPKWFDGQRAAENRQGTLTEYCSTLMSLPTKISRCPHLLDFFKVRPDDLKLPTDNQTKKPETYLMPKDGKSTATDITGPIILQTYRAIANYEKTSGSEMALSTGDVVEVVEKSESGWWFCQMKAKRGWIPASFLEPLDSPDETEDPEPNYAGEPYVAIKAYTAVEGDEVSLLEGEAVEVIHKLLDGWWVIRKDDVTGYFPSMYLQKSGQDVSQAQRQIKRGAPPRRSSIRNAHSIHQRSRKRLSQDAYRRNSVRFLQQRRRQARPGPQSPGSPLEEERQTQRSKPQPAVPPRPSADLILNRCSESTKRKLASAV
Mcl-1 Bim block – inhibitors of Bim-Mcl-1 interaction, human | Q07820 | Bead-based flow cytometry, Bim peptide-Mcl-1 binding | inhibition, % at 10 µM | 190,000 compounds, 0.1% hits | AID 1009; in the data active = inhibition above about 40%;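 note: 0% = no compound tracer wells and 100% = peptide blocker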
eIF4E-4G inh – blocks eIF4E binding to eIF4G; P63073+Q04637; TR-FRET eIF4E-eIF4GI(517-606) binding, 2 h; inhibition, % at 21.7 µM; 220,000 compounds, 0.37% hits;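 note: 0% = full FRET control wells and 100% = background wells lacking eIF4GI fragment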
Mcl1 Bid PPI – Mcl-1/Bid interaction inhibition | AID 1021 | TR-FRET Mcl-1/Bid-Dy647 peptide binding, 1536-well | 220,000 compounds, 0.97% hits | Q07820 | inhibition, % at 21.7 µM;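 active = compounds that cut the binding signal by more than half at the single screening dose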;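 note: His-tagged Mcl-1 with europium anti-His antibody binding Bid BH3 peptide; 0% = Mcl-1 plus peptide wells and 100% = peptide-only wells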
14-3-3 Bad inh – disrupts binding of bovine 14-3-3 zeta to phospho-Bad peptide; P63103; TR-FRET 14-3-3zeta/Dy647-pBad peptide displacement, 1 h; inhibition, % at 21.7 µM; 220,000 compounds, 0.71% hits; AID 781;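 active = inhibition above about 70%, limit read from the data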;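 note: 0% = full 14-3-3 plus peptide FRET controls and 100% = background without 14-3-3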
Target sequence (P63103 whole entry, looked up): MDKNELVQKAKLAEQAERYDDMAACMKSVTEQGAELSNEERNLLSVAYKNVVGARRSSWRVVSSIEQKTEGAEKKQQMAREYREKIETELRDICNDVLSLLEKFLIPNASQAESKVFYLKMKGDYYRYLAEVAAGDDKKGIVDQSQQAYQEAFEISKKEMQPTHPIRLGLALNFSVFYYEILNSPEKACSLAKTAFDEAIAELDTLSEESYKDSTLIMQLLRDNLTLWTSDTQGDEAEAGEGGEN
Starred values were filed as active, the others as inactive.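 Rule for the calls, unless noted: active = inhibition above about 30% (limit read from the data); inactive = the rest.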

For Cc1cc(S(=O)(=O)n2cnc3cc([N+](=O)[O-])ccc32)ccc1Cl the results were Mcl1-Noxa inh 34, NCF1 inh -5, Mcl-1 Bim block -4, eIF4E-4G inh 11, Mcl1 Bid PPI -8 and 14-3-3 Bad inh 2.
NC(=O)NC(=O)COC(=O)CC12CC3CC(CC(C3)C1)C2 was read as Mcl1-Noxa inh -2, NCF1 inh 2, Mcl-1 Bim block -1, eIF4E-4G inh 0, Mcl1 Bid PPI -3 and 14-3-3 Bad inh 0.
`CCOCCCNCc1ccc(OC)c(OC)c1` gave Mcl1-Noxa inh 17, NCF1 inh 4, Mcl-1 Bim block 0, eIF4E-4G inh -1, Mcl1 Bid PPI -13 and 14-3-3 Bad inh -8.
`COC(=O)C1=C(C(=O)OC)C(c2cc(Cl)ccc2O)c2sc(=O)[nH]c2S1` (centres undefined) gave Mcl1-Noxa inh 79*, NCF1 inh -15, Mcl-1 Bim block 5, eIF4E-4G inh -1, Mcl1 Bid PPI 27 and 14-3-3 Bad inh -16.
For CN=c1scc(-c2ccccc2F)n1/N=C/c1ccc(O)c(O)c1O the results were Mcl1-Noxa inh 58*, NCF1 inh -4, Mcl-1 Bim block -1, eIF4E-4G inh 12, Mcl1 Bid PPI -38 and 14-3-3 Bad inh 8.
C#CCOCCOCCOCCNc1nc(N2CCN(C(=O)[C@H](CCC(=O)O)n3cc(C(N)CC(C)C)nn3)CC2)nc(N2CCN(C(=O)[C@H](CCC(=O)O)n3cc(C(N)CC(C)C)nn3)CC2)n1 (some centres undefined) was read as Mcl1-Noxa inh 36, Mcl-1 Bim block -2, eIF4E-4G inh 3, Mcl1 Bid PPI 67* and 14-3-3 Bad inh 27.
For Oc1ccccc1-n1c(-c2ccccc2)ccc1-c1ccccc1 the results were Mcl1-Noxa inh 17, NCF1 inh 0, eIF4E-4G inh -7, Mcl1 Bid PPI -35 and 14-3-3 Bad inh 2.
`COC(=O)c1cccc(Oc2cccc(C(F)(F)F)c2)n1` gave Mcl1-Noxa inh 1, NCF1 inh -9, Mcl-1 Bim block 0, eIF4E-4G inh 3, Mcl1 Bid PPI -20 and 14-3-3 Bad inh 3.
CC(=O)c1cccc(NC(=O)C(C)N2CCc3ccccc3C2)c1 (centres undefined) was read as Mcl1-Noxa inh -11, NCF1 inh -5, eIF4E-4G inh -14, Mcl1 Bid PPI -14 and 14-3-3 Bad inh 3.
CC(C)(C)n1cc(S(=O)(=O)c2ccccc2)[nH]c1=O was read as Mcl1-Noxa inh 3, NCF1 inh -9, Mcl-1 Bim block 0, eIF4E-4G inh -1, Mcl1 Bid PPI -30 and 14-3-3 Bad inh -15.
For Cc1c(Cc2ccccc2)c(=O)oc2cc(O)ccc12 the results were Mcl1-Noxa inh 10, NCF1 inh -13, eIF4E-4G inh 6, Mcl1 Bid PPI -18 and 14-3-3 Bad inh -3.
`CCN(CC)S(=O)(=O)N1CCC(C(=O)NCc2ccco2)CC1` gave Mcl1-Noxa inh 4, NCF1 inh -1, Mcl-1 Bim block -1, eIF4E-4G inh 0, Mcl1 Bid PPI -6 and 14-3-3 Bad inh -4.
CC1CN(Cc2ccccc2)c2nc3c(c(=O)[nH]c(=O)n3C)n2C1 (centres undefined) was read as Mcl1-Noxa inh -14, NCF1 inh -20, eIF4E-4G inh 83*, Mcl1 Bid PPI -35 and 14-3-3 Bad inh 2.
Screening N#Cc1ccc(Cl)cc1NC(=O)CSc1nc2nc(-c3cccs3)cc(C(F)(F)F)c2c(=O)[nH]1 returned Mcl1-Noxa inh 46, NCF1 inh -21, eIF4E-4G inh 31*, Mcl1 Bid PPI 12 and 14-3-3 Bad inh 39.
`C=CCOc1c2ccc(C(=O)NCc3ccccc3OC)cc2nn1C` gave Mcl1-Noxa inh 10, NCF1 inh -1, Mcl-1 Bim block 0, eIF4E-4G inh -4, Mcl1 Bid PPI 64* and 14-3-3 Bad inh -1.
CCOc1cc(/C=N/N=C(N)N)ccc1OCc1ccc(Cl)cc1 was read as Mcl1-Noxa inh 15, NCF1 inh 77*, Mcl-1 Bim block 5, eIF4E-4G inh 10, Mcl1 Bid PPI -17 and 14-3-3 Bad inh 61.
For CNCc1ccccc1Sc1cccc(O)c1 the results were Mcl1-Noxa inh 13, NCF1 inh -16, Mcl-1 Bim block -4, eIF4E-4G inh 22, Mcl1 Bid PPI -27 and 14-3-3 Bad inh 5.
CC(C)N(Cc1nc(-c2ccccc2)no1)C(=O)c1ccc(Cl)cc1 was read as Mcl1-Noxa inh -2, NCF1 inh 59*, Mcl-1 Bim block -3, eIF4E-4G inh 2, Mcl1 Bid PPI 17 and 14-3-3 Bad inh -6.
For O=C(c1ccccc1O)N1CCOCC1 the results were Mcl1-Noxa inh 13, NCF1 inh -11, eIF4E-4G inh -7, Mcl1 Bid PPI -32 and 14-3-3 Bad inh -2.
N#C/C(=N\Nc1ccc(S(=O)(=O)N2CCc3ccccc32)cc1)C(N)=S was read as Mcl1-Noxa inh 60*, NCF1 inh -24, Mcl-1 Bim block 2, eIF4E-4G inh -2, Mcl1 Bid PPI -7 and 14-3-3 Bad inh -14.
`CCCn1c(=S)[nH]c2cc(Cl)ccc21` gave Mcl1-Noxa inh 3, NCF1 inh -4, eIF4E-4G inh 1, Mcl1 Bid PPI -150 and 14-3-3 Bad inh -2.
Cn1cnnc1SCC(=O)Nc1sc2c(c1C(N)=O)CCC2 was read as Mcl1-Noxa inh 100*, NCF1 inh -28, Mcl-1 Bim block -1, eIF4E-4G inh 19, Mcl1 Bid PPI -64 and 14-3-3 Bad inh 16.
For CN1C(=O)NC(c2cccc(O)c2)C(C(=O)c2cccs2)C1(O)C(F)(F)F (centres undefined) the results were Mcl1-Noxa inh -17, NCF1 inh 4, Mcl-1 Bim block -4, eIF4E-4G inh -1, Mcl1 Bid PPI -13 and 14-3-3 Bad inh 8.
For CCOc1cc(C2c3c(n[nH]c3C)C(=O)N2c2ccc(C)cc2)ccc1O (centres undefined) the results were Mcl1-Noxa inh 1, NCF1 inh -4, Mcl-1 Bim block -1, eIF4E-4G inh 65*, Mcl1 Bid PPI -38 and 14-3-3 Bad inh -13.
CN(NC(=O)c1ccccc1F)c1ccc([N+](=O)[O-])cn1 was read as Mcl1-Noxa inh 2, NCF1 inh -10, eIF4E-4G inh 1, Mcl1 Bid PPI -18 and 14-3-3 Bad inh 2.
COC(=O)c1cc(O)cc(OC)c1Oc1cc(C)cc(O)c1C(=O)O was read as Mcl1-Noxa inh 85*, NCF1 inh -5, eIF4E-4G inh -11, Mcl1 Bid PPI -98 and 14-3-3 Bad inh 62.
Screening CCOc1ccc(-n2c(SCC(=O)Nc3ccccc3C)n[nH]c2=O)cc1 returned Mcl1-Noxa inh -6, NCF1 inh -7, Mcl-1 Bim block -1, eIF4E-4G inh -16, Mcl1 Bid PPI 65* and 14-3-3 Bad inh 15.
`COc1cc(C2C(C#N)=C(N)Oc3cc(O)ccc32)cc(OC)c1OC` (centres undefined) gave Mcl1-Noxa inh 21, NCF1 inh -2, Mcl-1 Bim block -2, eIF4E-4G inh -18, Mcl1 Bid PPI 60* and 14-3-3 Bad inh -10.

Screens: PubChem, several laboratories
